The text below walks through data of PubChem BioAssay AID651821 (The Scripps Research Institute Molecular Screening Center, 2012).

Among all 370,000 compounds or so, about 4,700 (1.3%) were called active. Shown is part of a subset that was picked to be rich in actives. Unmarked numbers belong to inactive results.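 How the source made its calls: active means inhibition above the plate cutoff, the mean of all test compounds on that plate plus 3 SD (cut at about 35% in these data); inactive means the rest.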

A word on the inhibition: it is the drop in the measured response relative to a control, in per cent.

A short description of this experiment: binders of r(CAG) RNA repeats, primary screen, biochemical, fluorescence (AID 651821).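 Further: 0% = DMSO alone and 100% = 100 µM mitoxantrone as full dye displacement; higher means more dye released from RNA so lower well fluorescence.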 Conditions: r(CAG) RNA repeat, TO-PRO-1 dye displacement fluorescence; at 3 µM; stronger effect = higher value.
`CCN(CC(=O)Nc1ccccc1C(F)(F)F)C(=O)C1CCN(C(=O)Nc2ccccc2)CC1`: the inhibition is -1.69%.

Regarding `O=C(/C=C/c1ccc([N+](=O)[O-])o1)NNC(=O)c1ccc(F)cc1`, the inhibition is 7.58%. `O=C(C1CCCN1S(=O)(=O)c1ccccc1)N1CCc2ccccc2C1` (stereo not drawn): the inhibition was 0.6%. Consider `CC1(C(=O)NS(=O)(=O)Cc2cccc(Cl)c2)CCN1C(=O)Cc1ccccc1` (stereo not drawn), for which the inhibition was 12.6%. Take `Cc1ccc(C(=O)/C=C/Nc2ccc(S(=O)(=O)Nc3onc(C)c3C)cc2)cc1`: the inhibition is 48.3% (active). For the molecule `COc1ccc(Cn2cc(CN3[C@@H](CC(C)C)COc4cc(Br)ccc4S3(=O)=O)nn2)cc1`, the inhibition was 2.72%. Consider `Cc1ccccc1S(=O)(=O)NC(=O)C1(C)CCN1C(=O)Cc1ccc(Cl)cc1Cl` (stereo not drawn), for which the inhibition was 32.5%. As to `CCOC(=O)C1=C(C)NC(SC)=NC1c1ccccc1` (stereo not drawn), the inhibition is 0.67%. Turning to `Cc1cc(C)c(C#N)c(SCc2[nH]nc3c2C(c2ccccc2)C(C#N)=C(N)O3)n1` (stereo not drawn), the inhibition is 38.2% (active).

For `COC(=O)Nc1nc2ccc(C(=O)C3CC3)cc2[nH]1`, the inhibition was 4.25%. As to `COC(=O)[C@]12C[C@H](CC(=O)NCCCCc3ccccc3)C(=O)N(Cc3ccc4c(c3)OCO4)C1=C[C@H](C(C)(C)C)O[C@@H]2C`, the inhibition is 9.49%.

Turning to `COc1ccc(-n2c(SCC(=O)Nc3ccccc3-c3ccccc3)nnc2-c2cccnc2)cc1`, the inhibition is 0.96%.

As to `CC(=O)C1=C(O)C(=O)N(c2ccc(S(N)(=O)=O)cc2)C1c1ccccc1F` (stereo not drawn), the inhibition was 2.58%. With `Cc1ccc2c(CN3CCN(S(=O)(=O)c4ccccc4C(F)(F)F)CC3)cc(=O)oc2c1`, the inhibition was 10%. With `CC(=O)Nc1ccc(OC[C@@H](O)CN2CCC(C(O)(c3ccccc3)c3ccccc3)CC2)cc1` the figure was -1%; with `C#CCNC(=O)C[C@H]1C[C@@]2(C(=O)OC)C(=C[C@H](C(C)C)O[C@@H]2C2CC2)N(Cc2ccco2)C1=O`, -0.82%; with `CCOC(=O)C1=CC[C@@H](c2ccccc2)N(S(=O)(=O)c2ccc(C)cc2)[C@H]1c1ccc(CC)cc1`, 2.92%. As for `CCOC(=O)C1=C(C)NC2=C(C(=O)CC(C)(C)C2)C1c1ccc2c(c1)OCO2` (stereo not drawn), the inhibition was 1.3%.

In the case of `COCc1[nH]nc2c1C(c1ccccc1)N(c1ccccc1)C2=O` (stereo not drawn), the inhibition was -0.7%. As to `COc1ccccc1C(=O)NC(CCSC)C(=O)NNC(=O)c1ccccc1C` (stereo not drawn), the inhibition is -5.48%.

Consider `CC1(NC(=O)CCS(=O)(=O)c2ccc(Cl)cc2)CCS(=O)(=O)C1` (stereo not drawn), for which the inhibition is 2.03%. For `Cc1ccccc1CS(=O)(=O)Cc1ccc(C(=O)Nc2ccc(Cl)cc2)o1`, the inhibition was 6.61%. `CC[C@@H](CCC(=O)N(c1ccccc1)c1ccccc1)C1CC1`: the inhibition is 1.63%. For `C/C(=N/NC(=O)c1cc(Cl)ccc1O)C12CC3CC(CC(C3)C1)C2`, the inhibition is 14.9%. With `C=CCn1c(=S)[nH]c2scc(-c3ccco3)c2c1=O`, the inhibition was 51.7% (active). With `Nn1c(SCC(=O)Nc2ccc(S(N)(=O)=O)cc2)nnc1-c1n[nH]c2c1CCC2`, the inhibition was 3.81%. On to `O=C(CCCN1C(=O)c2cccc3cccc(c23)C1=O)N1CCN(Cc2ccc3c(c2)OCO3)CC1`, for which the inhibition is -5.35%.

For `CCOc1ccc(C(=O)Nc2cccc(SC)c2)cc1`, the inhibition is -4.59%.

`O=C(OCC(=O)N1CCCCC1)c1ccc(OC(F)(F)F)cc1`: the inhibition was -1.21%.

Turning to `COc1ccc(C(C(=O)NCc2ccccc2)n2c(=O)c(-c3ccccc3)nc3ccccc32)cc1` (stereo not drawn), the inhibition was 7.82%. With `CCCCNc1cccc2c1S(=O)(=O)N[C@@H](C)CO2` the figure was 0.84%; with `O=C(O)c1ccc(NN=CC2=C(N3CCOCC3)/C(=C/c3ccccc3)CC2)cc1`, 48.1% (active). Take `COC(=O)c1c(NC(=O)CN2C(=O)NC(CCc3ccccc3)C2=O)sc2c1CCCCC2` (stereo not drawn): the inhibition is 10%.

In the case of `COc1ccc(-c2cc(C(=O)NC(C(=O)O)C(C)C)c(C)o2)cc1OC` (stereo not drawn), the inhibition was 6.76%. For the molecule `C#CCN([C@@H](C)C(=O)OCC)S(=O)(=O)c1ccc(Br)cc1F`, the inhibition was 2.12%. Consider `COC(=O)C1=C(C)N(Cc2cccc(C(F)(F)F)c2)C(=NCc2ccccc2)NC1c1ccccc1C(F)(F)F` (stereo not drawn), for which the inhibition was 4.41%.

For `CCC(C)[C@@H](C(=O)OC)N(CCc1cn(Cc2ccccc2)nn1)S(=O)(=O)c1ccccc1Br` (stereo partly drawn), the inhibition is 2.88%. Regarding `CN(C)CC(=O)N[C@@H]1C[C@@H]2O[C@H](CO)CC[C@@H]2O[C@@H]1CCc1ccc(C#Cc2ccccc2)cc1`, the inhibition is 2.31%. With `O=C1/C(=C/c2cccs2)SC(=S)N1C1CCS(=O)(=O)C1` (stereo not drawn) the figure was -0.31%. As to `CCC(C)Cn1c(O)cc2nn(-c3nc4ccccc4s3)c(=O)c-2c1C` (stereo not drawn), the inhibition is 56.8% (active). Take `O=C(N/N=C/c1ccsc1)c1cc(O)cc(O)c1`: the inhibition was 9.53%. With `Cc1cc(=O)[nH]c(SCC(=O)Nc2ccc(Cl)cc2C)n1` the figure was 4.47%.

For `CN(C)S(=O)(=O)c1cccc(-c2nn(-c3ccccc3)cc2/C=C2\SC(=S)N(CC(=O)O)C2=O)c1`, the inhibition was 63.9% (active). With `C[C@H]1CN([C@@H](C)CO)C(=O)CCCn2nncc2CO[C@@H]1CN(C)Cc1ccc(Oc2ccccc2)cc1`, the inhibition was 1.78%. On to `CC1=CC2=NC(=O)/C(=C/c3coc4ccccc4c3=O)C(=N)N2O1`, for which the inhibition is -66.6%. For `CCOC(=O)CSc1nncc2ccc(OC)c(OC)c12`, the inhibition was -1.96%. For the molecule `O=C(CCS(=O)(=O)c1ccccc1Cl)Nc1ccc(S(=O)(=O)Nc2ncccn2)cc1`, the inhibition was 2.17%. On to `CC(=O)Nc1ccc(NC(=O)c2ccc3c(c2)C(=O)N(c2ccccc2C)C3=O)cc1`, for which the inhibition is -2.08%. As for `CC(C)Nc1nnc(SCC(=O)c2c[nH]c3ccccc23)s1`, the inhibition was 3.39%. Take `CCCc1cc(=O)[nH]c(SCC(=O)Nc2ccc(S(=O)(=O)N3CCCC3)cc2)n1`: the inhibition was 15.7%.

For the molecule `CCCCN(C(C)=O)c1ccc2c(c1)C1CC2CCN1Cc1ccccc1` (stereo not drawn), the inhibition was -3.96%. With `O=C(CCS(=O)(=O)c1ccccc1)Nc1ccc(Cl)c(Cl)c1` the figure was 5.15%; with `O=C(Nc1cccc(F)c1)c1cc(-c2ccco2)nc2ccccc12`, 35% (active). With `Cc1ccccc1OCC(=O)Nc1nnc(S(=O)(=O)N2CCCC2)s1` the figure was 37.6% (active). As to `Oc1ccc(-c2[nH]ncc2-c2nc3ccccc3s2)c(O)c1`, the inhibition is 34.9% (active). With `COC(=O)CCCC1=CC2=C(c3ccccc3)C(=O)C(C)(OC(=O)C3CCCC3)C(=O)C2=CN1c1ccc(OC)cc1` (stereo not drawn) the figure was 6.99%.

As to `O=C(c1cc(-c2ccco2)nc2ccccc12)N(Cc1nnc(-c2ccc(Cl)cc2)o1)C1CC1`, the inhibition is 8.3%.

In the case of `Cc1noc(C)c1C(=O)N1CCC1(C)C(=O)NS(=O)(=O)c1ccc(C#N)cc1` (stereo not drawn), the inhibition is 0.97%. On to `Cc1ccc(OCCCC(=O)Nc2ccc(S(=O)(=O)Nc3cc(C)nc(C)n3)cc2)cc1`, for which the inhibition is 24.9%. With `N#CCC[C@H]1CC[C@]2(CCCN(Cc3ccc(Cl)cc3)C2)O1` the figure was 1.52%. On to `COc1ccccc1CCNC(=O)C1CCN(C(=O)/C=C/c2ccccc2)CC1`, for which the inhibition was -7.33%.

Regarding `COC(=O)N1Cc2ccnnc2CC1c1ccccc1Br` (stereo not drawn), the inhibition is 3.21%. Regarding `O=C(Nc1ccc2ccccc2c1)Nc1ccc2snnc2c1`, the inhibition was 47.6% (active). With `Cc1c(C)c2c(OCC(=O)N[C@@H](C(=O)O)c3ccccc3)cc3c(c2oc1=O)CCC(C)(C)O3` the figure was 41.1% (active). `O=C(O)c1ccc(/C=C2\SC(=S)N(NC(=O)c3ccc(Br)cc3)C2=O)cc1`: the inhibition is 34.9% (active). As to `CCOc1ccc(C(=O)NC2CCN(CC(=O)NCc3cccs3)CC2)cc1`, the inhibition is -7.65%.

Regarding `CCOC(=O)[C@@]12CCC3=C1N(CCC3)C(=O)[C@H](CC(=O)N1CCN(C(=O)c3ccco3)CC1)C2`, the inhibition was 4.55%.

For the molecule `Cc1ccc(NC(=O)N2CCC(c3nc4c(nnn4Cc4c(F)cccc4Cl)c(=O)[nH]3)CC2)cc1`, the inhibition is 3.25%.

For the molecule `C=CCN1C(=O)[C@@H](CC(=O)NCC2CCCCC2)[C@]2(C(=O)OC)CCCCC=C12`, the inhibition was 2.39%.

`Cc1c(C(=O)CN2CCOCC2)[nH]c2ccccc12`: the inhibition was 1.32%. For the molecule `CCOc1ccc(C(=O)Nc2ccc(S(=O)(=O)Nc3cc(C)on3)cc2)cc1`, the inhibition is 39.1% (active). Regarding `COC(=O)Cc1nnn2c1[C@H](C)[C@@H](OC)c1cc(Br)ccc1-2`, the inhibition was -0.28%. As to `C=C(Cl)COC(=O)C1C2C=CC(C2)C1C(=O)O` (stereo not drawn), the inhibition was -2.82%. Regarding `NNc1cccc(C=Cc2ccccc2)cc1=O`, the inhibition was 40.1% (active). Turning to `CCc1nnc(NC(=O)CCN(c2ccc(C)cc2)S(=O)(=O)c2ccccc2)s1`, the inhibition is 1.09%. On to `COc1cc(C(=O)NCC(c2ccco2)N2CCCC2)ccc1OCc1ccccc1` (stereo not drawn), for which the inhibition was 3.03%. For `O=C(COC(=O)c1ccc(Oc2ccccc2)cc1)Nc1nnc(-c2ccccc2)o1`, the inhibition was 39.7% (active). Turning to `CCOC(=O)C(NC(=O)CC(C)C)(Nc1sc2c(c1C(N)=O)CCCC2)C(F)(F)F` (stereo not drawn), the inhibition was -6.2%. For `CCOc1ncccc1C(=O)Nc1ccc(S(=O)(=O)Nc2nc(C)cc(C)n2)cc1`, the inhibition was 16.8%. With `CCCCC[C@@H]1C=C(C(=O)O)[C@H](c2ccc(C#N)cc2)N1S(=O)(=O)c1ccc(C)cc1`, the inhibition is 62.3% (active). Turning to `C=CCn1c(C2CC(=O)N(c3ccc(C)cc3)C2)nc2ccccc21` (stereo not drawn), the inhibition is -6.52%. In the case of `CCOC(=O)C1=C(C(=O)OCC)C2N(Cc3ccc(C#N)cc3)c3ccccc3[C@@]23C[C@@H](C(=O)OC)N(S(=O)(=O)c2ccc(F)cc2)C3=N1` (stereo partly drawn), the inhibition is 15.6%. `O=C(O)c1ccc(NC(=O)c2ccc(COc3ccc(Cl)cc3)o2)cc1`: the inhibition is 22.1%.
